These results are taken from PubChem BioAssay (NCATS).

Assay [1] can be described thus: Quantitative High-Throughput drug screen in 47 multiple myeloma cell lines against the NCATS MIPE library collection: AMO1_DSMZ cell viability assay (AID 1918927; further: nearly all actives have a fitted effect of over 30% in size; further: potency means the concentration at half of the fitted maximal effect). In a few lines: (§1)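 Approved and investigational drugs from MIPE 4.0 were added by pin tool to 500 cells per well. After 48 hours at 37C, ATP-based CellTiter-Glo luminescence indicated remaining viability.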

The nature of assay [2]: Quantitative High-Throughput drug screen in 47 multiple myeloma cell lines against the NCATS MIPE library collection: ARD_JJKsccE7 cell viability assay (AID 1918929; further: potency means the concentration at half of the fitted maximal effect;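 on viability: 100% = DMSO-only wells and 0% = media-only wells without cells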). The procedure, abridged: as §1
Assay [3] can be described thus: Quantitative High-Throughput drug screen in 47 multiple myeloma cell lines against the NCATS MIPE library collection: Karpas620_DSMZ cell viability assay (AID 1918959). Further: nearly all actives have a fitted effect of over 30% in size. Further: potency means the concentration at half of the fitted maximal effect.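 On viability (% of DMSO): 100% = DMSO-only wells and 0% = cell-free media-only wells.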 In a few lines: (§2)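 Inhibition of cell viability is measured here. Each line was plated at 500 cells per well, treated with MIPE 4.0 drugs, kept 48 hours at 37C, then assayed for ATP content by CellTiter-Glo luminescence.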

Assay [4] is described as follows: Quantitative High-Throughput drug screen in 47 multiple myeloma cell lines against the NCATS MIPE library collection: JIM3_ECACC cell viability assay (AID 1918963; further: nearly all actives have a fitted effect of over 35% in size; further: potency means the concentration at half of the fitted maximal effect). In a few lines:
as §2

The target in assay [5] is Glutathione peroxidase 1 (Homo sapiens) (UniProt P07203). Description: Primary qHTS Assay for Inhibitors of Recombinant Selenoprotein Glutathione Peroxidase 1 (GPX1) (AID 1845191). Further: nearly all actives have a fitted effect of over 65% in size. Further: potency means the concentration at half of the fitted maximal effect. The procedure, abridged: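 GR-coupled assay: compounds preincubated 30 min at room temperature with GPX1, then reaction started with CHP; final 10 nM GPX1, 1 mM GSH, 0.5 mM CHP, 0.5 mM NADPH, 100 nM GR, 0.01% BSA, pH 7.5 Tris buffer. NADPH fluorescence (340/450 nm) read at 0 and 15 min.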
Glutathione peroxidase 1 (Homo sapiens), sequence (P07203 whole entry, looked up): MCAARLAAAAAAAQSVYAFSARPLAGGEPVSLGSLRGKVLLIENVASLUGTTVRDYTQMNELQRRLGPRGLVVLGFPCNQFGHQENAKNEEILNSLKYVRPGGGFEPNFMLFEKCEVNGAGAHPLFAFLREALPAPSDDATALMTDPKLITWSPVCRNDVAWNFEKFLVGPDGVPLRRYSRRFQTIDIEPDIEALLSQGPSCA
On the technique in general: Quantitative high-throughput screening tests each substance at several concentrations.

Assay [6] in a line: Quantitative High-Throughput drug screen in 47 multiple myeloma cell lines against the NCATS MIPE library collection: FR4_PLB cell viability assay (AID 1918924; further: nearly all actives have a fitted effect of over 35% in size; further: potency means the concentration at half of the fitted maximal effect). The procedure, abridged:
as §2

A short description of assay [7]: Quantitative High-Throughput drug screen in 47 multiple myeloma cell lines against the NCATS MIPE library collection: EJM_DSMZ cell viability assay (AID 1918926; further: nearly all actives have a fitted effect of over 30% in size; further: potency means the concentration at half of the fitted maximal effect). In a few lines:
as §1

The nature of assay [8]: Quantitative High-Throughput drug screen in 47 multiple myeloma cell lines against the NCATS MIPE library collection: ARP1_JJKsccF8 cell viability assay (AID 1918928; further: nearly all actives have a fitted effect of over 40% in size; further: potency means the concentration at half of the fitted maximal effect). In a few lines:
(§3)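 Myeloma cells, 500 per well, were exposed to MIPE 4.0 drugs by pin transfer for 48 h at 37 °C, 5% CO2. Viability was read as ATP luminescence with CellTiter-Glo, normalised to DMSO-only (100%) and medium-only (0%) wells.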

Assay [9] in a line: Quantitative High-Throughput drug screen in 47 multiple myeloma cell lines against the NCATS MIPE library collection: KHM11_PLB cell viability assay (AID 1918962). Further: nearly all actives have a fitted effect of over 35% in size. Further: potency means the concentration at half of the fitted maximal effect. In a few lines:
as §2

The nature of assay [10]: Quantitative High-Throughput drug screen in 47 multiple myeloma cell lines against the NCATS MIPE library collection: Delta47_JCRB cell viability assay (AID 1918925; further: nearly all actives have a fitted effect of over 45% in size; further: potency means the concentration at half of the fitted maximal effect). The procedure, abridged: as §1
Assay [11] in a line: Quantitative High-Throughput drug screen in 47 multiple myeloma cell lines against the NCATS MIPE library collection: Karpas417_ECACC cell viability assay (AID 1918961). Further: potency means the concentration at half of the fitted maximal effect.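 On viability (% of DMSO): 100% = DMSO only wells and 0% = media only wells without cells.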 The settings on record: Karpas417 myeloma viability, CellTiter-Glo ATP luminescence, 48 h; viability (% of DMSO): at 45.8 µM (top of the series) unless noted. The procedure, abridged:
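qHTS of the MIPE 4.0 collection: 500 myeloma cells/well, 48 h drug exposure at 37C in 5% CO2, then CellTiter-Glo for 5 min at room temperature before luminescence reading.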
(ATP-based viability assays read luminescence as a measure of living cells.)

Assay [12] addresses Phospholipid hydroperoxide glutathione peroxidase GPX4 (Homo sapiens) (UniProt P36969). Description: Primary qHTS Assay for Inhibitors of Recombinant Selenoprotein Glutathione Peroxidase 4 (GPX4) (AID 1845192). Further: nearly all actives have a fitted effect of over 65% in size. The procedure, abridged:
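GR-coupled assay: recombinant GPX4 preincubated 30 min with compound at room temperature; final 200 nM GPX4, 1 mM GSH, 0.5 mM cumene hydroperoxide, 0.5 mM NADPH, 100 nM GR, 0.01% BSA, pH 7.5 Tris. NADPH fluorescence (340/450 nm) read at 0 and 15 min.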

The target in assay [13] is Luciferin 4-monooxygenase (Photinus pyralis) (UniProt P08659). In words: Primary firefly luciferase (FLuc) qHTS assay for identification of artifact compounds. (AID 1845220). Further: nearly all actives have a fitted effect of over 60% in size. The procedure, abridged:
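Enzymatic FLuc inhibition assay: compounds pre-exposed to luciferin/ATP (10 uM each) for 15 min, then purified P. pyralis enzyme at 10 nM added. Read-out: luminescence at 5 min.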

Assay [14] relates to Nanoluciferase (engineered Oplophorus gracilirostris luciferase). In words: Primary Nanoluciferase (NLuc) qHTS assay for identification of artifact compounds. (AID 1845222).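 Further: NLuc secreted into diluted conditioned medium of S16 cells; 0% = DMSO and -100% = no enzyme.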 The procedure, abridged: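 S16 cell supernatant NLuc, 1:55; cpds qHTS; 15 min RT dark; Nano-Glo substrate 1:100, 5 min; luminescence; Hill fit of % inhibition.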
Assay [15] is described as follows: Primary redox qHTS assay for identification of artifact compounds. (AID 1845223).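 Further: 0% = DMSO and 100% = reference compound.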 In a few lines: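 Amplex Red (25 uM) and HRP (250 mU/mL) in HBSS, with compounds for 15 min, then 250 uM DTT for 30 min, room temperature, dark. Fluorescence 525/598 nm read; normalized to DMSO and 10 uM DA3003; Hill fit.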
Assay [16] is described as follows: Quantitative High-Throughput drug screen in 47 multiple myeloma cell lines against the NCATS MIPE library collection: KMM1_JCRB cell viability assay (AID 1918960). Further: nearly all actives have a fitted effect of over 30% in size. Further: potency means the concentration at half of the fitted maximal effect. In a few lines:
as §3

The nature of assay [17]: Primary fluorescence-based thiol-reactive (MSTI) qHTS assay for identification of artifact compounds. (AID 1845221). Further: potency means the concentration at half of the fitted maximal effect; nearly all actives have a fitted effect of over 65% in size. The procedure, abridged:
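In PBS pH 7.4 with 2% DMSO, each compound met 4 uM MSTI for one hour at ambient temperature, shielded from light, before fluorescence detection.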

Inconclusive results are not listed. Calls of active or inactive are those of the source. The call rests on the fitted dose curve; in most records, active means well fitted curve in the direction sought with a large enough effect; inconclusive means small, poorly fitted or top-dose-only effect, or another doubt; inactive means no such curve, though single readings can be large; an effect the other way counts as inactive or inconclusive.

Phospholipid hydroperoxide glutathione peroxidase GPX4 (Homo sapiens), sequence (P36969 whole entry, looked up): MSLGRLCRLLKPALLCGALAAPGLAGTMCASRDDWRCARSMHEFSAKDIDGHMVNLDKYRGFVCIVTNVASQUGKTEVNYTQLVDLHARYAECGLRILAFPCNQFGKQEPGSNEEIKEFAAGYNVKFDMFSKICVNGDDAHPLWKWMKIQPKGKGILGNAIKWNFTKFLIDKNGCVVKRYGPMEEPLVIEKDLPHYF

As for `COc1ccc(-c2oc3cc(OC)ccc3c2C(=O)c2ccc(C#N)cc2)cc1`, the Potency in assay [1] was 7.43 µM (active); in assay [2], 10.5 µM (active); in [3] it was 1.66 µM (active). The Potency result in assay [4] was “inactive”.
Turning to `Nc1nccc(-c2ccc3noc(-c4ccc(Cl)cc4)c3c2)n1`, the Potency result in assay [5], in [2] and in assay [3] was “inactive” throughout.
With `Cc1c(CN2CCN(C(=O)C(C)C)CC2)sc2c(N3CCOCC3)nc(-c3cnc(N)nc3)nc12`, the Potency in assay [6] was 83.3 nM (active); in [7], 0.833 µM (active); in assay [1] it was 0.166 µM (active); in assay [8] it was 0.0235 µM (active); in [9], 132 nM (active); in assay [4], 0.418 µM (active).
`Cc1cc([C@@H](C)Nc2ccccc2C(=O)O)c2nc(N3CCOCC3)cc(=O)n2c1`: in assay [5], the Potency entry was “inactive”. Besides, the Potency in [10] was 2.7 µM (active); in [4] it was 13.6 µM (active). Also, in [11], the viability (% of DMSO) is 5.47% [at 92.2 µM] (active).
`CC(C)(C)OC(=O)CN(Cc1ccc(Cl)cc1)Cc1ccc([N+](=O)[O-])s1`: the Potency result in assay [12], in assay [6], in [2], in [3] and in assay [9] was “inactive” throughout. Further, the Potency in assay [4] is 16.6 µM (active).
As to `O=C1CCCC2=C1C(c1[nH]ncc1Cl)N=C(Nc1nc3ccccc3o1)N2` (configuration not stated), the Potency entry in assay [12], in assay [13], in assay [6], in assay [1] and in assay [11] was “inactive” throughout. Also, the call in assay [14] and in assay [15] was inactive. Moreover, the Potency in [3] was 4.18 µM (active); in [9], 4180 nM (active).
With `CO[C@@H]1[C@H](N(C)C(=O)c2ccccc2)C[C@H]2O[C@]1(C)n1c3ccccc3c3c4c(c5c6ccccc6n2c5c31)C(=O)NC4`, the Potency result in assay [5] and in assay [6] was “inactive” in each case. Moreover, the Potency was 1.05 µM (active) in assay [10]; 0.833 µM (active) in assay [1]; 2.35 µM (active) in assay [8]; 1.05 µM (active) in assay [2]; 1.66 µM (active) in [3]; 2.35 µM (active) in [16]. Also, the Potency in assay [11] was 0.469 µM (active).
As to `CCOc1cc(C=C2C(=O)N(c3ccccc3)N=C2C)cc(Cl)c1OCC(=O)OC`, the Potency result in assay [6] and in assay [1] was “inactive” throughout. The Potency in [11] is 8.33 µM (active).
As for `Nc1ncnc2nc(-c3ccc(N4CCOCC4)nc3)cc(-c3cccc(Br)c3)c12`, the Potency result in assay [5], in assay [12], in assay [3], in [11] and in assay [9] was “inactive” in each case. Further, the Potency in assay [4] is 18.7 µM (active).
Consider `COc1ccccc1-c1cccc(-c2c(O)c3cc(C#N)c(Cl)cc3[nH]c2=O)c1`, for which the Potency entry in assay [5], in [6], in [7] and in assay [8] was “inactive” each time. In addition, in [4], the Potency is 42.9 µM (active).
For `COc1ccc(-c2ccc3c(N4CCOCC4)nc(N4C[C@@H](C)O[C@@H](C)C4)nc3n2)cc1CO`, the Potency in assay [6] was 469 nM (active); in [10], 0.296 µM (active); in assay [7] it was 1.66 µM (active); in assay [1] it was 1.32 µM (active); in assay [8] it was 0.264 µM (active); in [2] it was 1.32 µM (active). In addition, the Potency was 1.05 µM (active) in assay [3], 0.209 µM (active) in [16], 0.148 µM (active) in assay [11] and 93.5 nM (active) in assay [9].
`N#CC[C@H](C1CCCC1)n1cc(-c2ncnc3[nH]ccc23)cn1`: the Potency was 25.5 µM (active) in assay [5]; 7.43 µM (active) in assay [7]; 6.62 µM (active) in assay [1]; 5.26 µM (active) in [3]; 6.62 µM (active) in assay [4]. For the same compound, in [13], the Potency result is “inactive”. For the same compound, the result in [14] and in [15] was inactive.
Take `C[C@]12CC[C@H](O)CC1=CC[C@@H]1[C@H]2CC[C@]2(C)C(c3cccnc3)=CC[C@H]12`: the Potency result in assay [6], in assay [10], in [1], in [3], in assay [16] and in assay [4] was “inactive” throughout.
`O=C(C=Cc1ccc(/C=C/C(=O)Nc2ccc(C3=NCCN3)cc2)cc1)Nc1ccc(C2=NCCN2)cc1`: the Potency result in assay [6], in assay [10], in [7], in assay [2], in assay [3] and in assay [16] was “inactive” each time. The Potency result in assay [4] is “inactive”.
As to `Cc1ccccc1C(C(=O)NC1CCCC1)N(C(=O)Cn1cnc2ccccc21)c1cccc(F)c1` (configuration not stated), the Potency in assay [10] is 16.6 µM (active); in assay [1], 0.0264 µM (active). Further, the Potency result in assay [3] and in assay [16] was “inactive” in each case.
For `Cc1c(CCOc2ccc(C(=O)O)cc2)c2cc(Cl)ccc2n1C(c1ccccc1)c1ccccc1`, the Potency entry in [5], in assay [6], in [7], in assay [1], in assay [2] and in assay [3] was “inactive” each time. The Potency result in assay [16], in assay [11], in [9] and in [4] was “inactive” each time.
For `COc1ccc(-c2ccc3c(N4CCOC[C@H]4C)nc(N4CCOC[C@H]4C)nc3n2)cc1CO`, the Potency in assay [6] was 23.5 nM (active).
With `CN(C)c1ccc(Nc2nc(N)n(C(=O)c3c(F)cccc3F)n2)cc1`, the Potency entry in [13] is “inactive”. In addition, the Potency in [17] was 1.34 µM (active); in assay [10], 14.8 µM (active); in assay [1] it was 4.69 µM (active); in [2], 20.9 µM (active); in [11], 1.66 µM (active); in assay [9] it was 20900 nM (active). Further, the Potency in [4] is 16.6 µM (active). Further, the call in [14] and in [15] was inactive.
As to `COCC(=O)NCC=Cc1ccc2ncnc(Nc3ccc(Oc4ccc(C)nc4)c(C)c3)c2c1`, the Potency in [6] was 26400 nM (active); in assay [10], 14.8 µM (active); in assay [2] it was 11.8 µM (active); in [11], 10.5 µM (active); in [4] it was 16.6 µM (active).
With `CCOc1ccc(Cc2cc([C@@H]3O[C@H](CO)[C@@H](O)[C@H](O)[C@@H]3O)ccc2Cl)cc1`, the Potency entry in assay [6], in [10] and in assay [8] was “inactive” each time. Besides, the Potency in assay [1] was 14.8 µM (active); in assay [4], 20.9 µM (active).
Turning to `CC1(C)SCCN(S(=O)(=O)c2ccc(OCC#CCO)cc2)[C@@H]1C(=O)NO`, the Potency was 2.64 µM (active) in assay [1] and 2.35 µM (active) in [8]. The Potency entry in assay [2], in assay [3] and in assay [4] was “inactive” each time.
`CC(=O)NC(C)c1ccc(Oc2ccc(OC(C)C)cc2)cc1` (configuration not stated): the Potency entry in [5] and in assay [12] was “inactive” in each case. The Potency in [8] is 16.6 µM (active); in [3], 0.296 µM (active); in assay [16], 2.64 µM (active); in [4] it was 3.32 µM (active).
